HP1b binding inh: HTS for Inhibitors of HP1-beta Chromodomain Interactions with Methylated Histone Tails | Chromobox protein homolog 1 (Homo sapiens), P83916 | AlphaScreen HP1-beta / biotin-H3K9me3 peptide binding | Potency, µM (highest dose often 114 µM), without a hit: at the top dose activity change, negative = inhibition, most hits filed as inhibitors | 0.56% of 390,000 active; also: potency is read from the fitted curve at half-maximal effect; nearly all actives have a fitted effect of over 70% in size
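Compound inhibition of the preformed complex between 50 nM HP1-beta and 50 nM biotinylated H3K9me3 peptide was read by AlphaScreen. Buffer was PBS pH 7.4 with 0.01% Tween-20. Incubations ran 30 min at room temperature, with 10 ug/mL donor/acceptor beads.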
PI5P4K alpha inh: qHTS for Inhibitors of phosphatidylinositol 5-phosphate 4-kinase (PI5P4K) | PI5P4Kalpha enzyme, ADP-Glo luminescence, 60 min; hits give low values | max response, % | 1.2% of 330,000 active | AID 652105, 2013; active = max response of -50% or lower; inconclusive = between -30% and -50%; inactive = -30% or higher; also: value at the top dose of about 77 µM; % is scaled to controls: 0 for no effect and ±100 for the full control effect
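ADP-Glo luminescence end-point read after a 60 min room-temperature kinase reaction of PI5P4Kalpha plus substrate, initiated with ATP at 5 microM final. Buffer: 0.038 M HEPES pH 7.4, EGTA, 0.1% CHAPS, 5% DMSO.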
JMJD2A Tudor: qHTS Assay for Inhibitors of JMJD2A-Tudor Domain | Lysine-specific demethylase 4A (Homo sapiens), O75164 | AlphaScreen JMJD2A-Tudor / H3K4me3 peptide binding | Potency, µM (doses to about 114 µM), for inactives: at the top dose activity change, negative = inhibition, hits mostly inhibitors | 4.4% of 390,000 active; also: potency is read from the fitted curve at half-maximal effect; % is scaled to controls: 0 for no effect and ±100 for the full control effect; nearly all actives have a fitted effect of over 50% in size
Target sequence (O75164 whole entry, looked up, the tested form may be a part): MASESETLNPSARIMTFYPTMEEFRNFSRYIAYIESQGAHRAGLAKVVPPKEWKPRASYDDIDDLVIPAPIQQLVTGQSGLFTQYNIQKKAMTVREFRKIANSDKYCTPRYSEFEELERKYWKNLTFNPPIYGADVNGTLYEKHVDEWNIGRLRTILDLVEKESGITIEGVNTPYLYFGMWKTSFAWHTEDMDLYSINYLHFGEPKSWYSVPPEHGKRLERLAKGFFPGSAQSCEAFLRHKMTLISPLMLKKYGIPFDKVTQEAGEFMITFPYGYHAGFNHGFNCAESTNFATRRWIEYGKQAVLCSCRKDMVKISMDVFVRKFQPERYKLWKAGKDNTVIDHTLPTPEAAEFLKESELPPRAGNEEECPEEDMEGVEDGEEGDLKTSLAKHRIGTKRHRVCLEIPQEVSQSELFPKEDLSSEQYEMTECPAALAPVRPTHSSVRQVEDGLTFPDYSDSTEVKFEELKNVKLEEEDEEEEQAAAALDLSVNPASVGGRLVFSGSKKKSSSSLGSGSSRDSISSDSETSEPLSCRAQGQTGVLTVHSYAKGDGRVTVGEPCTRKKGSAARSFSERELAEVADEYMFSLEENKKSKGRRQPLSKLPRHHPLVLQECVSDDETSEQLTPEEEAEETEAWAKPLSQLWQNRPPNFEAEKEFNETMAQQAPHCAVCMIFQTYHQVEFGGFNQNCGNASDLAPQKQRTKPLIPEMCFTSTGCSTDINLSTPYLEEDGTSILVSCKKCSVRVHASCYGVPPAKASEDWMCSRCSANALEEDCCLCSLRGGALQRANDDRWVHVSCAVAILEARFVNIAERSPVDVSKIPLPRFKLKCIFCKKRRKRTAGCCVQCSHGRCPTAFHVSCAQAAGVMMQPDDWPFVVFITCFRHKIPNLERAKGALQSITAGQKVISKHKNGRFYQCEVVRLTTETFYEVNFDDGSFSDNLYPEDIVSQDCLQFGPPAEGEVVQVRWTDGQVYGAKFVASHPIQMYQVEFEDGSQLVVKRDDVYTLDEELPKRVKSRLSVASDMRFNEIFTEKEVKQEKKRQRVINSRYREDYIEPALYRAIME
PLK1 PBD block: qHTS for Inhibitors of PLK1-PDB (polo-like kinase 1 - polo-box domain): Primary Screen; Serine/threonine-protein kinase PLK1 (Homo sapiens), P53350; Plk1 PBD binding of FITC phosphopeptide, fluorescence polarization; Potency, µM, for inactives: max response, negative = inhibition, actives largely listed as inhibitors; 2.8% of 360,000 active; AID 720504, 2013; also: potency is read from the fitted curve at half-maximal effect; series mostly up to about 57 µM; % is scaled to controls: 0 for no effect and ±100 for the full control effect; nearly all actives have a fitted effect of over 65% in size
BAZ2B block: qHTS Assay for Inhibitors of BAZ2B; Bromodomain adjacent to zinc finger domain protein 2B (Homo sapiens), Q9UIF8; AlphaScreen BAZ2B-H3K14Ac peptide displacement; 4.4% of 360,000 active; Potency, µM (top dose mostly 114 µM), for the others: at the top dose activity change, negative = inhibition, actives largely listed as inhibitors; also: potency is read from the fitted curve at half-maximal effect; % is scaled to controls: 0 for no effect and ±100 for the full control effect; nearly all actives have a fitted effect of over 60% in size
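Protein-peptide AlphaScreen: BAZ2B 50 nM, b-H3K14Ac 50 nM, 1x PBS pH 7.4 + 0.01% Tween-20. Preincubation 30 min RT; cpd 30 min RT (top 110 uM); beads 20 min RT, light-protected.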
KAT2A inh: qHTS Assay for Inhibitors of GCN5L2; Histone acetyltransferase KAT2A (Homo sapiens), Q92830; GCN5L2 HAT assay, ThioGlo1 CoA-SH fluorescence; Potency, µM (top dose mostly 58.9 µM), without a hit: top-dose activity change, negative = inhibition, usual class: inhibitors; 0.21% of 390,000 active; also: potency is read from the fitted curve at half-maximal effect; % is scaled to controls: 0 for no effect and ±100 for the full control effect
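ThioGlo1-coupled HAT assay: 20nM GCN5L2, 70uM acetyl-CoA, 75uM H3(1-25) peptide, pH 7.5. Fluorescence read at 340/540nm at start and after 20 min at room temperature.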
* marks the source's active call; other numbers are inactive results; ? = inconclusive; nt = no result shown; ! = not confirmed by another sample; [ ] = another dose, or the depositor's remark. Only some compounds are listed: those with a hit (about 7% of all), similar ones and a draw of the others. Unless noted, calls follow the shape of the dose curve; as a rule, active = well fitted curve in the direction sought with a large enough effect; inconclusive = small, poorly fitted or top-dose-only effect, or another doubt; inactive = no such curve, though single readings can be large; an effect the other way counts as inactive or inconclusive.

SMILES	HP1b binding inh	PI5P4K alpha inh	JMJD2A Tudor	PLK1 PBD block	BAZ2B block	KAT2A inh
CC1CCC(N2CCN(C(=O)COc3ccccc3)CC2)CC1 (stereo unspecified)	-17.6%	-8.0	3.98µM*	-6.5%	50.1µM*	-3.5%
CC1=NCCc2c1[nH]c1cc(O)ccc21	38.6%	-3.4	-18.7%	1.19µM*	3.8%	?
O=C1NC(=O)N(CCC2=CCCCC2)C(=O)/C1=C\c1cccs1	24.0%	?	?	1.06µM*	?	-25.6%
C=CCn1c(O)c(C=NCCCOc2ccc(CC)cc2)c(=O)[nH]c1=S	24.4%	2.4	-17.5%	-6.2%	1.3%	-3.7%
CC1CCN(CC(=O)c2ccccc2Cl)CC1	12.2%	5.8	?	?	-9.0%	2.8%
S=c1[nH]nc(C2CC2)n1Cc1ccco1	8.0%	nt	22.4µM*	?	1.4%	-7.6%
COCCn1c(-c2ccccc2)cc(C(=O)O)c1C	-18.1%	-14.3	-19.8%[11.4 µM]	23.8µM*	nt	nt
CCOc1ccc2nc(N=Nc3c(O)[nH]c(=S)[nH]c3=O)sc2c1	?	-79.8*	?	-27.6%	22.4µM*	-10.5%
Clc1ccc(COC(Cn2ccnc2)c2ccc(Cl)cc2Cl)c(Cl)c1 (stereo unspecified)	-16.2%	-20.9	39.8µM*	?	22.4µM*	-13.7%
C=CCn1c(O)c(Cc2ccc(OCC)cc2)c(=O)[nH]c1=O	-11.8%	-7.7	31.6µM*	-13.2%	0.5%	2.9%
Cc1cccc2c3c(ccc12)C1=C(C(=O)C3=O)[C@@H](C)CO1	nt	nt	nt	nt	nt	-8.0%
c1ccc(CCNCc2ccccc2)cc1	14.8%	-5.9	-9.0%	1.8%	2.8%	3.9%
C[C@@H]1CC([C@H](O)CC2CC(=O)NC(=O)C2)C(=O)[C@@H](C)C1 (stereo partly specified)	nt	nt	nt	nt	nt	-4.0%
COc1ccc2c3c([nH]c2c1)C(C)=NCC3	35.8%	0.6	-3.6%	1.3%	-33.2%	?
COc1ccc(/C=C2/C(=O)N(Cc3ccco3)C(=O)N(C(C)C)C2=O)cc1	-2.3%	?	-30.6%	3.36µM*	-34.9%	?
N#CCCn1cc(C(=O)Nc2ccc([N+](=O)[O-])cc2)c(-c2ccccc2)n1	25.6%	-5.1	-8.5%	0.9%	-21.9%	-2.1%
COc1ccc(CCN2CCC(CNC(=O)c3cnn(-c4ccc(C)cc4)c3C3CCN(C(=O)OC(C)(C)C)CC3)CC2)cc1	5.7%	nt	?	nt	?	-18.2%
O=C(CSc1nc(-c2ccc(Cl)cc2)[nH]c(=O)n1)Nc1cccc(Cl)c1	25.3%	?	-17.4%	23.8µM*	-12.5%	1.8%
CC(=O)C1=C(O)[C@@H]2[C@@H]3c4c[nH]c5cccc(c45)C[C@@H]3C(C)(C)N2C1=O	nt	nt	nt	nt	nt	-6.0%
CCN(CC)c1ccc(CC2C(=O)N(C)C(=O)N(C)C2=O)cc1	?	-3.1	44.7µM*	?	44.7µM*	2.9%
Cc1ccccc1NC(=O)c1cc(-c2ccccc2)n(CCCN2CCOCC2)c1C	2.1%	-2.1	-24.3%	3.1%	-27.6%	-1.2%
O=[N+]([O-])c1c2ccccc2cc2ccccc12	-3.3%	4.5	?	-20.1%	52.0%	-15.5%
C=CCN1CCC23c4c5ccc(O)c4OC2/C(=N/N=C2\CCC4(O)C6Cc7ccc(O)c8c7C4(CCN6CC=C)C2O8)CCC3(O)C1C5 (stereo unspecified)	nt	nt	nt	nt	nt	-9.7%
C[C@H](N)Cc1cccc(C(F)(F)F)c1	nt	nt	nt	nt	nt	0.8%
C=C(C)Cn1c(-c2cccs2)n[nH]c1=S	-11.5%	4.0	5.62µM*	-14.7%	-18.3%	-4.1%
SMILES	HP1b binding inh	PI5P4K alpha inh	JMJD2A Tudor	PLK1 PBD block	BAZ2B block	KAT2A inh
CCN(CC)Cc1c[nH]c2ccccc12	1.0%	-7.9	-29.6%	-8.5%	?	-6.4%
C[N+](C)(C)CC#CCOC(=O)Nc1cccc(Cl)c1	37.9%	-3.1	-4.8%	-13.2%	nt	-6.0%
CC(C)CC1C(=O)N2CCC[C@H]2[C@]2(O)O[C@](NC(=O)[C@@H]3C=C4c5cccc6[nH]c(Br)c(c56)C[C@H]4N(C)C3)(C(C)C)C(=O)N12 (stereo partly specified)	1.6%	nt	?	nt	nt	nt
COc1ccccc1N1CCN(Cc2cccc(OC)c2O)CC1	15.5%	-0.8	?	?	50.1µM*	-2.5%
O=C1NC(=O)N(CCc2ccc(F)cc2)C(=O)/C1=C/c1cccs1	-3.7%	-73.6*	56.2µM*	1.06µM*	-32.6%	-20.7%
CC(C)C[C@H](NC(=O)[C@H](CC(C)C)NC(=O)[C@H](Cc1ccccc1)NC(=O)[C@@H](N)Cc1ccc(O)cc1)C(=O)N[C@@H](CCCN=C(N)N)C(=O)N[C@@H](CC(N)=O)C(=O)N1CCC[C@H]1C(=O)O	nt	nt	nt	nt	nt	0.0%
O=C(CN1CCOCC1)c1ccc(Br)cc1	21.8%	1.1	79.4µM*	?	-15.9%	-19.4%
CCOC(=O)[C@]12Cc3c(cc(OC)c(OC)c3OC)[C@H]1N(C(C)C)C(=O)c1ccccc12	nt	-2.0	nt	13.4µM*	nt	nt
COc1ccccc1CNCc1cc(OC)c(OC)cc1OC	?	nt	2.51µM*	-3.0%	50.1µM*	-0.4%
CC(C)N1C(=O)/C(=C/C=C/c2ccco2)C(=O)N(Cc2ccco2)C1=O	28.2µM*	-68.5*	14.1µM*	4.74µM*	35.5µM*	?
Cn1c(=O)oc2cc(S(=O)(=O)N3CCc4ccccc43)ccc21	79.8%	-1.2	0.7%[11.4 µM]	-15.8%	-38.8%	-6.2%
CCOC(=O)Cn1cc(C(=O)c2ccccc2F)c2ccccc21	1.0%	-9.2	?	21.2µM*	-4.5%	3.8%
O=C(c1ccc(F)cc1)N1CCC2(CC1)OCCO2	13.7%	-0.6	-11.2%	-13.8%	-5.6%	-2.9%
CCOc1ccc2nc(N=Nc3c(O)[nH]c(=O)[nH]c3=O)sc2c1	-6.4%	-86.4*	-11.0%[11.4 µM]	-25.1%	44.7µM*	-1.3%
Cn1c(O)c(/C=C2\N=c3ccccc3=C2CCNC(=S)NC2CC2)c(=O)n(C)c1=O	11.2%	2.7	-13.3%	0.947µM*	?	-14.3%
CC(=O)c1ccc2c(c1)C1C(Cl)C(Sc3ccccc3[N+](=O)[O-])CC1C(C(=O)O)N2 (stereo unspecified)	?	-28.4	35.5µM*	26.7µM*	10µM*	-5.6%
COc1ccc(CC2NC[C@H](O)[C@H]2OC(C)=O)cc1 (stereo partly specified)	nt	nt	nt	nt	nt	-0.9%
